The panel holds about 83,000 compounds, 20% with a hit somewhere; the sample as a whole holds those more often.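 Testing used 96-well plates and a 48-hour single-concentration exposure. Example: -40 means 40% of the starting cells died.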 Calls of active or inactive are those of the source. Rule for the calls: active = growth percent below 10; inactive = the rest.

This test relates to NCI-H322M lung. Briefly: NCI-60 one-dose screen, 48 h (100 = growth as untreated, 0 = no growth, -100 = all killed). As to conditions: 10 µM unless noted.
As for `COc1ccc(-c2cc(NC(=O)Nc3ccc4ncsc4c3)no2)cc1`, the growth is 107% (inactive).

With `O=[N+]([O-])c1ccccc1/C=N\NC(=S)N/N=C/c1ccccc1[N+](=O)[O-]`, the growth is 63.7% (inactive).

For `O=C1c2cc3c(cc2-c2c1c1ccc(F)cc1c(=O)n2C[C@H](O)[C@H](O)[C@H](O)CO)OCO3`, the growth was 8.49% (active).

Turning to `Cc1ccc2c(C(C[N+](=O)[O-])c3ccccc3F)c(-c3ccccc3)[nH]c2c1` (stereo not drawn), the growth is 68.5% (inactive).

For `COc1ccc(CCNc2nc(SC)nc(-c3cccc([N+](=O)[O-])c3)c2C#N)cc1OC`, the growth is 88.2% (inactive).

`O=C(CCN1C(=O)/C(=C/c2ccc(Cl)cc2)SC1=S)NCCCN1CCOCC1`: the growth was 104% (inactive).

On to `Cc1nn(-c2cc(=O)[nH]c3ccc(Cl)cc23)c(N)c1C#N`, for which the growth is 98.2% (inactive).

On to `COC[C@H](C)n1c(C2CCOCC2)nc2cnc3cc(-c4c(C)noc4C)c(OC)cc3c21`, for which the growth was 50.4% (inactive).

As to `COc1cc(C(=O)Oc2ccccc2OC(=O)c2cc(OC)c(OC)c(OC)c2)cc(OC)c1OC`, the growth is 108% (inactive).

For `COc1ccc(/C=C\c2cc(OC)c(OC)c(OC)c2)cc1OCC(=O)Nc1ccc2nc(C)sc2c1`, the growth is 69.9% (inactive).

As to `COc1cc2c(cc1O)CC[C@@H]1[C@@H]2CC[C@]2(C)[C@@H](OCCCN(C)C)CC[C@@H]12`, the growth is -22.3% (active).

With `CC(=O)Oc1ccc(Cl)cc1CN(C(C)=O)C1CCCCC1`, the growth is 101% (inactive).

As to `O=C(/C=C/c1cccc([N+](=O)[O-])c1)c1ccc(O)c(CN2CCN(c3cc4c(cc3F)c(=O)c(C(=O)O)cn4C3CC3)CC2)c1`, the growth was 61.4% (inactive).

As to `O=C1c2cc3c(cc2-c2c1c1ccc(Cl)cc1c(=O)n2CCCN1CCOCC1)OCO3`, the growth is 89.6% (inactive).

Turning to `COc1ccc(-n2nc(C)c3c(Oc4ccc(NC(=O)Nc5c(Cl)cccc5Cl)cc4)ncnc32)cc1`, the growth is 96.8% (inactive).

Consider `CCOc1cc2c(cc1OCC)C(c1cc(OC)c(O)cc1Cl)NCC2` (stereo not drawn), for which the growth is 110% (inactive).

`COC(=O)c1ccc(NC(=O)c2ccc(-c3cccc([N+](=O)[O-])c3)o2)cc1`: the growth is 94.3% (inactive).

Take `COc1ccc(-c2cc(-c3ccc(Nc4ccnc5cc(Cl)ccc45)cc3)nc(N3CCOCC3)n2)cc1`: the growth is 87% (inactive).

For the compound `O=C(COc1cccc(/C=C2\CSc3ccccc3C2=O)c1)Nc1nccs1`, the growth was 98.7% (inactive).

In the case of `N#C/C(=C\c1ccc(-c2ccc(Cl)c(Cl)c2)o1)c1nc(-c2ccco2)cs1`, the growth is 79.8% (inactive).

With `CN(C)c1ccc(N=Nc2ccc(Br)cn2)c(O)c1`, the growth was 21.1% (inactive).

For `C#CCOc1ccc2ncnc(Nc3cccc(CNC(=O)CCl)c3)c2c1`, the growth is 71.3% [8.25 µM] (inactive).

For `Cn1cc(-c2nonc2-c2c[nH]c3ccccc23)c2cccnc21`, the growth was 88.6% (inactive).

Regarding `O=CNc1ccc2c(c1)Cc1cccc(NC=O)c1-2`, the growth is 106% (inactive).

For `Cn1c(O)c(N=NC(=O)c2cc(-c3ccccc3)on2)c2ccccc21`, the growth was 108% (inactive).

In the case of `CC1=C/C(=C(\c2ccc(N(C)C)cc2)c2ccc([N+](C)(C)C)cc2)C=CC1=[N+](C)C`, the growth was 104% (inactive).

For the compound `COc1cc2c(cc1-c1c(C)noc1C)ncc1nc(C3CCCC3)n([C@H](C)COC(F)F)c12`, the growth was 46.6% (inactive).

Turning to `Clc1ccc2c(NCCNc3nc(N4CCCCC4)nc4ccccc34)ccnc2c1`, the growth was 0.0479% (active).

As for `COc1ccc2[nH]cc(-c3noc(C(=O)c4cn(C)c5ccc(F)cc45)n3)c2c1`, the growth is 96.1% (inactive).

As to `O=c1cc(CSc2nnc(-c3ccc(F)cc3)o2)c2ccc3ccccc3c2o1`, the growth was 100% (inactive).

In the case of `O=C1Nc2ccc(Br)cc2C12Oc1ccccc1C1CC(c3ccc(F)cc3)=NN12` (stereo not drawn), the growth is 96.3% (inactive).

Turning to `FC(F)(F)c1ccc(-c2cn3nc(-c4c[nH]c5ccc(Br)cc45)sc3n2)cc1`, the growth is 85.5% (inactive).

As to `COc1cc(/C=C/c2cc(/C=C/c3ccc(O)c(OC)c3)n(-c3c(Cl)cccc3Cl)c(=O)n2)ccc1O`, the growth was 72.7% (inactive).

On to `C=CCSSc1ncnc2c1ncn2C1OC(CO)C(O)C1O` (stereo not drawn), for which the growth is 33.6% (inactive).

For `O=Nc1c(O)c(Cl)cc2ccccc12`, the growth was 102% (inactive).

`Cc1cc2nc3[nH]c4ccccc4c3nc2cc1C`: the growth was 98.7% (inactive).

For `COc1cc(-c2nn(C)nc2-c2cc3ccccc3s2)cc(OC)c1OC`, the growth was 44.9% (inactive).

Turning to `CC(=O)OCCC/C(=C/c1cc2ccccc2c2ccccc12)[N+](=O)[O-]`, the growth was 58.2% (inactive).
